Reference: PubChem BioAssay (NCATS)
Inconclusive results are not listed. The source made the active and inactive calls. Calls follow the shape of the full dose curve.

Assays:
[1] = Primary qHTS for Huh7 cytotoxicity: counterscreen for inhibitors of MERS-S pseudotyped particle cell entry (AID 1479147)
[2] = Primary qHTS for inhibitors of MERS-S pseudo-typed particle cell entry (AID 1479149); also: nearly all actives have a fitted effect of over 60% in size
[3] = Primary qHTS for Vero E6 cytotoxicity: counterscreen for inhibitors of SARS-S pseudo-typed particle cell entry (AID 1479150)
% is scaled to controls: 0 for no effect and ±100 for the full control effect.

C=CC1=C(C(=O)O)N2C(=O)[C@@H](NC(=O)/C(=N\O)c3csc(N)n3)[C@H]2SC1 (stereo in doubt)
inactive: Potency [1] | Potency [2] | Potency [3]

Cc1ccc(-c2ncc(Cl)cc2-c2ccc(S(C)(=O)=O)cc2)cn1
inactive: Potency [1] | Potency [2] | Potency [3]

CC(=O)Oc1cc(C(C)C)c(OCCN(C)C)cc1C
inactive: Potency [1] | Potency [2] | Potency [3]

CCc1oc2ccccc2c1C(=O)c1cc(I)c(O)c(I)c1
inactive: Potency [1] | Potency [2] | Potency [3]

C=CCN1CCc2nc(N)sc2CC1
inactive: Potency [1] | Potency [2] | Potency [3]

CCOCCn1c(C2CCN(CCc3ccc(C(C)(C)C(=O)O)cc3)CC2)nc2ccccc21
inactive: Potency [1] | Potency [2] | Potency [3]

COC(=O)CCCCC(CCSS/C(CCO)=C(\C)N(C=O)Cc1cnc(C)nc1N)SC(C)=O (stereo not drawn)
inactive: Potency [1] | Potency [2] | Potency [3]

C[C@H]1O[C@@H](n2cc(F)c(=O)[nH]c2=O)[C@H](O)[C@@H]1O
inactive: Potency [1] | Potency [2] | Potency [3]

O=C(NCCO[N+](=O)[O-])c1cccnc1
inactive: Potency [1] | Potency [2] | Potency [3]

CN(C)C(=O)Oc1ccc[n+](C)c1
inactive: Potency [1] | Potency [2] | Potency [3]

Cc1ccc(C(C)C)cc2c(C)ccc1-2
inactive: Potency [1] | Potency [2] | Potency [3]

NC[C@H]1O[C@H](O[C@H]2[C@H](O)[C@@H](O[C@H]3O[C@H](CO)[C@@H](O)[C@H](N)[C@H]3O)[C@H](N)C[C@@H]2N)[C@H](O)[C@@H](O)[C@@H]1O
inactive: outcome [1] inactive [at 5.34 µM] | outcome [2] inactive [at 5.34 µM] | outcome [3] inactive [at 5.34 µM]

CC(N=C(NC#N)Nc1ccncc1)C(C)(C)C (stereo not drawn)
inactive: Potency [1] | Potency [2] | Potency [3]

O=C(OCC1(COC(=O)c2cccnc2)CCCC(COC(=O)c2cccnc2)(COC(=O)c2cccnc2)C1O)c1cccnc1
inactive: Potency [1] | Potency [2] | Potency [3]

O=C1[O][Bi][O]c2ccccc21
inactive: outcome [1] inactive [at 0.573 µM] | outcome [2] inactive [at 0.573 µM] | outcome [3] inactive [at 0.573 µM]

CN1C(C(=O)Nc2ccccn2)=C(O)c2sccc2S1(=O)=O
inactive: Potency [1] | Potency [2] | Potency [3]

CC(=O)N(CC(O)CO)c1c(I)c(C(=O)NCC(O)CO)c(I)c(C(=O)NCC(O)CO)c1I (stereo not drawn)
inactive: Potency [1] | Potency [2] | Potency [3]

CC(=O)[C@H]1CC[C@H]2[C@@H]3C[C@H](C)C4=CC(=O)CC[C@]4(C)[C@H]3[C@@H](O)C[C@]12C
inactive: Potency [1] | Potency [2] | Potency [3]

O=C(OOC(=O)c1ccccc1)c1ccccc1
inactive: Potency [1] | Potency [2] | Potency [3]

O=C(CCBr)N1CCN(C(=O)CCBr)CC1
inactive: Potency [1] | Potency [2] | Potency [3]

Cc1c(C(=O)O)c(O)cc2c1C(=O)c1c(O)c([C@@H]3O[C@H](CO)[C@@H](O)[C@H](O)[C@H]3O)c(O)c(O)c1C2=O
inactive: Potency [1] | Potency [2] | Potency [3]

CC(=O)Nc1ccc(S(=O)(=O)Nc2cc(C)on2)cc1
inactive: Potency [1] | Potency [2] | Potency [3]

CNC[C@H](O)c1cccc(O)c1
inactive: Potency [1] | Potency [2] | Potency [3]

Cc1c(N(C)CS(=O)(=O)O)c(=O)n(-c2ccccc2)n1C
inactive: Potency [1] | Potency [2] | Potency [3]

CC(C)[C@H](N)C(=O)OCCOCn1cnc2c(=O)[nH]c(N)nc21
inactive: Potency [1] | Potency [2] | Potency [3]

C/C=C1\[C@H]2C=C(C)C[C@]1(N)c1ccc(=O)[nH]c1C2
inactive: Potency [1] | Potency [2] | Potency [3]

NC(CO)(CO)CO
inactive: Potency [1] | Potency [2] | Potency [3]

NCCCNCCSP(=O)(O)O
inactive: outcome [1] inactive [at 11.4 µM] | outcome [2] inactive [at 11.4 µM] | activity change, negative = cytotoxicity [3] 2.55% [at 11.4 µM]

CCN1C(=O)NC(c2ccccc2)C1=O (stereo not drawn)
inactive: Potency [1] | Potency [2] | Potency [3]

CC(C)(C)NC[C@H](O)COc1cccc2c1CCCC2=O
inactive: Potency [1] | Potency [2] | Potency [3]

NCCCC[C@H](N[C@@H](CCc1ccccc1)C(=O)O)C(=O)N1CCC[C@H]1C(=O)O
inactive: Potency [1] | Potency [2] | Potency [3]

COc1c(N2C[C@@H]3CCCN[C@@H]3C2)c(F)cc2c(=O)c(C(=O)O)cn(C3CC3)c12
inactive: Potency [1] | Potency [2] | Potency [3]

COC(=O)C1=C(C)NC(C)=C(C(=O)OCC(C)=O)C1c1ccccc1[N+](=O)[O-] (stereo not drawn)
inactive: Potency [1] | Potency [2] | Potency [3]

C[N+]1(C)[C@@H]2CC(OC(=O)[C@H](CO)c3ccccc3)C[C@H]1[C@@H]1O[C@@H]12 (stereo partly drawn)
inactive: Potency [1] | Potency [2] | Potency [3]

COc1cc(C(=O)NS(=O)(=O)c2ccccc2C)ccc1Cc1cn(C)c2ccc(NC(=O)OC3CCCC3)cc12
inactive: Potency [1] | Potency [2] | Potency [3]

COC(=O)c1ccc(O)cc1
inactive: Potency [1] | Potency [2] | Potency [3]

CCCOC(=O)c1ccccc1
inactive: Potency [1] | Potency [2] | Potency [3]

Nc1nc(N)nc(-c2cc(Cl)ccc2Cl)n1
inactive: Potency [1] | Potency [2] | Potency [3]

O=c1c(-c2ccc(O)cc2)coc2cc(O)cc(O)c12
inactive: Potency [1] | Potency [2] | Potency [3]

CC(=O)OC(C)OC(=O)C(C)c1ccc(-c2ccccc2)c(F)c1 (stereo not drawn)
inactive: Potency [1] | Potency [2] | Potency [3]

O=C(/C=C/c1ccccc1)OCc1ccccc1
inactive: Potency [1] | Potency [2] | Potency [3]
